The target of experiment [1] is Cytochrome P450 2C9 (Homo sapiens) (UniProt P11712). The experiment is described as follows: Cytochrome P450 family 2 subfamily C member 9 (CYP2C9) small molecule antagonists: luciferase biochemical (cell-free) qHTS assay (AID 1645842; active = well fitted curve in the direction sought with a large enough effect in the repeat runs; an effect the other way counts as inactive or inconclusive; also: nearly all actives have a fitted effect of over 55% in size). A digest of the protocol:
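Luminescence, after 20 min with luciferin detection reagent, reflected CYP2C9 turnover during a 1 h NADPH-driven reaction at 37C. Enzyme-substrate mix contained 0.4% bovine serum albumin and was preincubated with compound 10 min at room temperature.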
On the technique in general: In qHTS, concentration-response curves come from the screen itself.

The nature of experiment [2]: Primary qHTS for inhibitors of nuclear receptor binding SET domain protein 2 (NSD2) in an isogenic RCH-ACV NSD2 p.E1099K mutant (9B) (AID 1645876). Also: nearly all actives have a fitted effect of over 70% in size.
A short description of experiment [3]: Primary qHTS for inhibitors of nuclear receptor binding SET domain protein 2 (NSD2) in an RCH-ACV wild type WT cells (2C) (AID 1645877). Also: nearly all actives have a fitted effect of over 70% in size.

The values that follow come from PubChem BioAssay (NCATS).

Several values for one entry are separate records, joined by “and”; a condition that tells them apart may be missing. Identical values can stand only once. Inconclusive results are not listed. A structure can be active in one record and inactive in another. Activity calls are given as the source filed them. Unless noted, calls follow the shape of the dose curve; as a rule, active = well fitted curve in the direction sought with a large enough effect; inconclusive = small, poorly fitted or top-dose-only effect, or another doubt; inactive = no such curve, though single readings can be large; an effect the other way counts as inactive or inconclusive.
Potency is read from the fitted curve at half-maximal effect.

Cytochrome P450 2C9 (Homo sapiens), sequence (P11712 whole entry, looked up): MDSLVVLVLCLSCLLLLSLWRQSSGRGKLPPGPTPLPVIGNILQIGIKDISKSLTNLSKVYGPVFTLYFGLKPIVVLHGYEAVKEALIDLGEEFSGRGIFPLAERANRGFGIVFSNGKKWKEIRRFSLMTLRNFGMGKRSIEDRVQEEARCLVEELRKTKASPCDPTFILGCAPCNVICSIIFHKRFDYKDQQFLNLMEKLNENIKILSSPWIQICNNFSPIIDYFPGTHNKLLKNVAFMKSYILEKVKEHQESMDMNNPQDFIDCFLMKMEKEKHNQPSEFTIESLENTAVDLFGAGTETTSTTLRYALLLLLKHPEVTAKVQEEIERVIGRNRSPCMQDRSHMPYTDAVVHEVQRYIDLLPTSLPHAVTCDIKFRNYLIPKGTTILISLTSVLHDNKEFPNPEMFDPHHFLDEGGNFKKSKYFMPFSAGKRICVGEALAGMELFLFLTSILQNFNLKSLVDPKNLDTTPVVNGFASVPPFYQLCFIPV

On to `CCNC(=O)Nc1ccc(-c2nc3c(c(N4CCOCC4C)n2)CCN(C2COC2)C3)cc1` (stereo not given), for which the Potency was 16.9 µM (active) in experiment [1], 0.325 µM (active) in experiment [2] and 0.459 µM (active) in experiment [3].
Regarding `COc1ccc(Oc2c(Cl)cnn(-c3cc(C)cc(C)c3)c2=O)cc1`, the Potency in experiment [1] is 12 µM (active); in experiment [2], 11.5 µM (active); in experiment [3], 4.09 µM (active).
Consider `C=CC(=O)N1CCC[C@@H](n2nc(-c3cccc(C(=O)Nc4ccc(C(C)C)c(C)c4)c3)c3c(N)ncnc32)C1`, for which the Potency is 8.49 µM (active) in experiment [1], 8.17 µM (active) in experiment [2] and 9.16 µM (active) in experiment [3].
Regarding `CC(=O)N1CCN(CCOc2ccc(C3CCN(C4=Nn5c(nnc5C(F)(F)F)CC4)CC3)cc2)CC1`, the Potency in experiment [1] is 12 µM (active); in experiment [2], 5.15 µM (active); in experiment [3], 6.49 µM (active).
Taken in the same sequence, the figures for `CN1CCC(NC(=O)c2cc(-c3c(O)cc(O)cc3Oc3ccc([N+](=O)[O-])cc3)on2)CC1` were 12 µM (active), 0.23 µM (active) and 0.23 µM (active).
As for `COc1cc2ncnc(Nc3cccc(I)c3)c2cc1OC`, the Potency is 13.5 µM (active) in experiment [1]; 16.3 µM (active) in experiment [2]; 14.5 µM (active) and inactive in experiment [3].
On to `COc1cc(OC)c2c(=O)[nH]c(-c3cc(C)c(OCCO)c(C)c3)nc2c1`, for which the Potency is 12 µM (active) and 10.7 µM (active) in experiment [1]; 12.9 µM (active) and 14.8 µM (active) in experiment [2]; 10.3 µM (active) and 11.8 µM (active) in experiment [3].
Take `COc1cc(F)c(C(C)C)cc1-c1ccc(C(F)(F)F)cc1CN1C(=O)OC(c2cc(C(F)(F)F)cc(C(F)(F)F)c2)C1C` (stereo not given): the Potency result in experiment [1], in experiment [2] and in experiment [3] was “inactive” in each case.
On to `CNc1cccc(CCOc2ccc3c(c2)CN(CC(F)(F)F)C(=O)[C@H](CC(=O)O)C3)n1`, for which the Potency result in experiment [1], in experiment [2] and in experiment [3] was “inactive” each time.
As to `CN(c1ccc(NC(=O)Nc2ccccc2)cc1)S(=O)(=O)c1cnn(-c2ccc(F)cc2)c1`, the Potency in experiment [1] is 0.425 µM (active); in experiment [2], 20.5 µM (active); in experiment [3], 16.3 µM (active).
In the case of `O=C(NCCCN1CCOCC1)c1cnn2c(-c3ccccc3)cc(-c3ccccc3)nc12`, in experiment [1], the Potency was 3.79 µM (active). Besides, the Potency entry in experiment [2] and in experiment [3] was “inactive” each time.
On to `COc1cc(NC(=O)c2cccc(-n3cc(NC(=O)Nc4cccc(C)c4)cn3)c2)cc(OC)c1OC`, for which the Potency is 2.68 µM (active) in experiment [1], 8.17 µM (active) in experiment [2] and 9.16 µM (active) in experiment [3].
Consider `CCOc1ccc(S(=O)(=O)N2CCCCCC2)c2ccccc12`, for which, in experiment [1], the Potency is 7.56 µM (active). In addition, the Potency entry in experiment [2] and in experiment [3] was “inactive” each time.
In the case of `Cc1cccc(N2CCN(C(=O)c3cc(S(=O)(=O)N(C)C)ccc3N3CCCC3)CC2)c1C`, the Potency in experiment [1] was 13.5 µM (active). The Potency result in experiment [2] and in experiment [3] was “inactive” in each case.
Consider `CC(C)(O)C(=O)N1CCN(c2ccc(C(F)(F)F)c(C3=C(c4c[nH]c5ccccc45)C(=O)NC3=O)c2)CC1`, for which the Potency was 3.79 µM (active) in experiment [1], 1.15 µM (active) in experiment [2] and 1.03 µM (active) in experiment [3].
Consider `COC(=O)c1ccc2c(c1)nc(NC(=O)c1ccccc1)n2CCCc1ccccc1`, for which the Potency in experiment [1] is 23.9 µM (active). For the same compound, the Potency entry in experiment [2] and in experiment [3] was “inactive” each time.
As to `Cc1csc2c(N[C@@H](C)CN3CCN(S(=O)(=O)c4ccc(Cl)c(Cl)c4)CC3)ncnc12`, the Potency is 6.01 µM (active) in experiment [1], 2.9 µM (active) in experiment [2] and 8.17 µM (active) in experiment [3].
Turning to `N#Cc1cc(CN2CCC(Nc3ncnc4sc(Cl)cc34)CC2)ccc1F`, the Potency entry in experiment [1] was “inactive”. The Potency in experiment [2] is 14.5 µM (active); in experiment [3], 20.5 µM (active).
On to `CC(=O)NC(C)c1cnc(-c2cnc(Oc3ccc(OC(C)C)cc3)s2)s1` (stereo not given), for which the Potency in experiment [1] is 9.52 µM (active); in experiment [2], 10.3 µM (active); in experiment [3], 8.17 µM (active).
Taken in the same sequence, the figures for `COC(=O)c1ccc(N2CCN(C)CC2)c(NC(=O)c2cccc(OC)c2)c1` were “inactive”, “inactive” and “inactive”.
For the compound `C=CC(=O)Nc1cccc(Nc2nc(Nc3ccc(OCCOC)cc3)ncc2F)c1`, the Potency in experiment [1] is 3.38 µM (active); in experiment [2], 3.72 µM (active); in experiment [3], 3.72 µM (active).
As for `O=C1c2ccc(Nc3ccc(F)cc3F)cc2CCc2ccc(OCC(O)CO)cc21` (stereo not given), the Potency in experiment [1] is 6.01 µM (active); in experiment [2] it was 16.3 µM (active); in experiment [3], 18.3 µM (active).
Taken in the same sequence, the figures for `COc1ccccc1N1CCN(CC(C(=O)NC(C)(C)C)c2ccccc2)CC1` (stereo not given) were 12 µM (active), “inactive” and “inactive”.
`COC(C)(C)CCn1nc(Nc2c(C)cccc2C)c2cnc(Nc3ccc(OCCN4CCCC4)c(F)c3)nc21`: the Potency in experiment [1] is 6.01 µM (active); in experiment [2], 103 nM (active) and 263 nM (active); in experiment [3], 163 nM (active) and 468 nM (active).
As for `O=C(Nc1nc2ccc([N+](=O)[O-])cc2s1)C1CCCCC1`, the Potency in experiment [1] is 19 µM (active); in experiment [2], 20.5 µM (active); in experiment [3], 12.9 µM (active).
